This passage reports binding signal results from publication PMC7862700, “An all-to-all approach to the identification of sequence-specific readers for epigenetic DNA modifications on cytosine”.

Holding throughout (test): DAPPL (digital affinity profiling via proximity ligation, sequencing); 10 mM Tris-HCl pH 7.5, 50 mM NaCl, 1 mM DTT, 4% glycerol, room temperature, 30 min; GST-TFs on glutathione beads, 16-mer random dsDNA library, 0.1% formaldehyde crosslink after washing; high values mean tight binding
For one experiment, the target named is T1, FLI1 (Homo sapiens, UniProt Q01543 1-452).
T1 sequence: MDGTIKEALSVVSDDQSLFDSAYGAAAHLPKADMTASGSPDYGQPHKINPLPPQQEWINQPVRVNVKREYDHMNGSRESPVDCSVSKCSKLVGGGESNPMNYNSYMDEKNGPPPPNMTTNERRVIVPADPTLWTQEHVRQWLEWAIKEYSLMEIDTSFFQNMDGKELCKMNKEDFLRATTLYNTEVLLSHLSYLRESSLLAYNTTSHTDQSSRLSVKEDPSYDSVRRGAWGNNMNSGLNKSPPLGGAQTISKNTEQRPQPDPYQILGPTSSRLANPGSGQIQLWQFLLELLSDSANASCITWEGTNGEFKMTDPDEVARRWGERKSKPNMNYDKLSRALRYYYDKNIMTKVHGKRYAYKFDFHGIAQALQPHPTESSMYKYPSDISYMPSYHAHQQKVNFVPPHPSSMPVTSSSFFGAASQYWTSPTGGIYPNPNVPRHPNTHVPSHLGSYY
Conditions: protein: recombinant; tags: N-terminal GST; dsDNA, one strand shown. The method, boiled down:
(§1)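 Binding signal is defined as a hexamer's read frequency for one factor over its frequency for the tag-only sample. To obtain reads, GST-fused human transcription factors were expressed in yeast, captured on glutathione beads, barcoded with DNA and pooled with that sample. Pools met 200 nmole of a 16-mer random double-stranded DNA library in Tris/NaCl/DTT/glycerol buffer for 30 min at room temperature before washing, 0.1% formaldehyde crosslinking, proximity ligation (BsaI/T4 ligase, 1 h, 37 °C), PCR and Illumina NextSeq500 sequencing.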

In a further experiment the target is T2, ELK1 (Homo sapiens, UniProt P19419 1-428).
T2 sequence: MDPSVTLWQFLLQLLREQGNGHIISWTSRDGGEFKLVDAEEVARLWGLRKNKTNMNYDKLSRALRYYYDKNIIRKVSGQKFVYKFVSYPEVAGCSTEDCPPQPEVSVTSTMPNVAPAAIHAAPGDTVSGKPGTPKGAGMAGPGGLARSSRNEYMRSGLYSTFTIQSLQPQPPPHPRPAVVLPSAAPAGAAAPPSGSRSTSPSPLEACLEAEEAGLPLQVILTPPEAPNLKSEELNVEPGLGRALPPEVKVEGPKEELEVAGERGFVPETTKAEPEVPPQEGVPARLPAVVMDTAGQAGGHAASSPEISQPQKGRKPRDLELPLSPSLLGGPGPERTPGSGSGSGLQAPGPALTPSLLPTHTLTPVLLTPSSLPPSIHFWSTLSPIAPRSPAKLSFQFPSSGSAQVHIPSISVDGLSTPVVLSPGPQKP
Conditions: protein: recombinant; tags: N-terminal GST; dsDNA, one strand shown. The method, boiled down:
as §1

A further experiment deals with T3, GABPA (Homo sapiens, UniProt Q06546 1-454).
T3 sequence: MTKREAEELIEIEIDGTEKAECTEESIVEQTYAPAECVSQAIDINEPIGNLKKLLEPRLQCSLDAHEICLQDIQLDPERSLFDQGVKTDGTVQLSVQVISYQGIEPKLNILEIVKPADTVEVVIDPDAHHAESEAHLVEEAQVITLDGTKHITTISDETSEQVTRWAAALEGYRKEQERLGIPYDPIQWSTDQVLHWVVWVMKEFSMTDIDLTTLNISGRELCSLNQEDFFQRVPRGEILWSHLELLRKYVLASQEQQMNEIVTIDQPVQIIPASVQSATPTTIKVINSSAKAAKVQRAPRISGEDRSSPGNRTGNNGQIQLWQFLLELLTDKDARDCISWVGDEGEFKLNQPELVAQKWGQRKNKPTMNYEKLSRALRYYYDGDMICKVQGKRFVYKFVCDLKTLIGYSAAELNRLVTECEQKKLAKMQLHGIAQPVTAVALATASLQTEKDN
Conditions: protein: recombinant; tags: N-terminal GST; dsDNA, one strand shown. The gist of the method:
as §1

A further experiment deals with T4, ERG (Homo sapiens, UniProt P11308 1-479).
T4 sequence: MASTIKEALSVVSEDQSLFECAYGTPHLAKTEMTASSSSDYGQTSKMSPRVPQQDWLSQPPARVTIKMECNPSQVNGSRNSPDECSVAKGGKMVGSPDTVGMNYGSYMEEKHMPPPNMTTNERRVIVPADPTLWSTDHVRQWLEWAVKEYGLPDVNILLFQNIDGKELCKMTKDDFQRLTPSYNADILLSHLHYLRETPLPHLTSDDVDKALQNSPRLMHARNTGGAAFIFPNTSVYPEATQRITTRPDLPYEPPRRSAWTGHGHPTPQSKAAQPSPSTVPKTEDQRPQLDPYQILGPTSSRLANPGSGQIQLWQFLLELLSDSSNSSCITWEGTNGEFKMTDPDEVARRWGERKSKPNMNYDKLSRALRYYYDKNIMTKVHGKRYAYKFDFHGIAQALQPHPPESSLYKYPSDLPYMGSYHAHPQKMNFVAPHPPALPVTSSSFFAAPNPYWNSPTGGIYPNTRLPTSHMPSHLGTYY
Conditions: protein: recombinant; tags: N-terminal GST; dsDNA, one strand shown. The gist of the method: as §1

The target in a further experiment is ELF1 (Homo sapiens, UniProt P32519 1-619). To be noted: protein: recombinant; tags: N-terminal GST; dsDNA, one strand shown. The method, boiled down: as §1
Chain of ELF1 (P32519 whole entry): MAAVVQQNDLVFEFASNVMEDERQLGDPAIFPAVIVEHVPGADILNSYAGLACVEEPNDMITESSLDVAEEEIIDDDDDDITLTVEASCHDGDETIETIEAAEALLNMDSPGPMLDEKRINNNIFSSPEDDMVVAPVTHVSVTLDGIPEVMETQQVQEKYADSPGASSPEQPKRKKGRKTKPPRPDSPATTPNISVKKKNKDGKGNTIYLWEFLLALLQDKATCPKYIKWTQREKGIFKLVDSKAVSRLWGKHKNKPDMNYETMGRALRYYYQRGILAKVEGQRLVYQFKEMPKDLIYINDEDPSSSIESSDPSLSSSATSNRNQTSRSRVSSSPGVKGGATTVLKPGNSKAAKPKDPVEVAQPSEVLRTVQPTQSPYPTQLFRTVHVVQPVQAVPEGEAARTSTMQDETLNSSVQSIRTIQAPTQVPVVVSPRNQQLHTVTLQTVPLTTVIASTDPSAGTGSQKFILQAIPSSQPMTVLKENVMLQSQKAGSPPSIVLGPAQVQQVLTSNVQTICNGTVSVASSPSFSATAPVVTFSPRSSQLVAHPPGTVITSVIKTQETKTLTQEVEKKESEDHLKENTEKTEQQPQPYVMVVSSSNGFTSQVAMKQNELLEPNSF
For the next experiment, the target named is SPI1 (Homo sapiens, UniProt P17947 1-270). Conditions: protein: recombinant; tags: N-terminal GST; dsDNA, one strand shown. The method, boiled down:
as §1

A further experiment addresses SPIB (Homo sapiens, UniProt Q01892 1-262). Conditions: protein: recombinant; tags: N-terminal GST; dsDNA, one strand shown. The gist of the method: as §1
In a further experiment the target is T5, ELK3 (Homo sapiens, UniProt P41970 1-407).
T5 sequence: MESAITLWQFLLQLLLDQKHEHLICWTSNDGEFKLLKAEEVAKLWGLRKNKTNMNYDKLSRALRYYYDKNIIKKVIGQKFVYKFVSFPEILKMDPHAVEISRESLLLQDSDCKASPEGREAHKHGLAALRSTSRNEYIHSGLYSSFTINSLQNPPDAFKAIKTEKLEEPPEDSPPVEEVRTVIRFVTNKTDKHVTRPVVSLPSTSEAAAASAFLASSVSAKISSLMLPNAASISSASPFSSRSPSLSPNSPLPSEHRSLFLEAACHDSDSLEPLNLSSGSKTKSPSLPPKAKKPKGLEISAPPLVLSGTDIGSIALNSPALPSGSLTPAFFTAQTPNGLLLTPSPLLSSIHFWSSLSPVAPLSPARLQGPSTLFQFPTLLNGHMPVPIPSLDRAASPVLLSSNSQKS
To be noted: protein: recombinant; tags: N-terminal GST; dsDNA, one strand shown. The gist of the method: as §1

The target in the next experiment is T6, FEV (Homo sapiens, UniProt Q99581 1-238).
T6 sequence: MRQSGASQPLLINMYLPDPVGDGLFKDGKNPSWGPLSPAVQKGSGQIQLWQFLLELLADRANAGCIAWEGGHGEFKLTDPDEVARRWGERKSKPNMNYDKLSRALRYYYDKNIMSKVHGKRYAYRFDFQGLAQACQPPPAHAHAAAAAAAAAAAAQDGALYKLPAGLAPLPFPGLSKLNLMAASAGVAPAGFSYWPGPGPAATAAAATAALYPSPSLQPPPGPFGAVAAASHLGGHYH
Conditions: protein: recombinant; tags: N-terminal GST; dsDNA, one strand shown. The method, boiled down: as §1

The target in the next experiment is ETV5 (Homo sapiens, UniProt P41161 1-510). To be noted: protein: recombinant; tags: N-terminal GST; dsDNA, one strand shown. The gist of the method: as §1
Chain of ETV5 (P41161 whole entry): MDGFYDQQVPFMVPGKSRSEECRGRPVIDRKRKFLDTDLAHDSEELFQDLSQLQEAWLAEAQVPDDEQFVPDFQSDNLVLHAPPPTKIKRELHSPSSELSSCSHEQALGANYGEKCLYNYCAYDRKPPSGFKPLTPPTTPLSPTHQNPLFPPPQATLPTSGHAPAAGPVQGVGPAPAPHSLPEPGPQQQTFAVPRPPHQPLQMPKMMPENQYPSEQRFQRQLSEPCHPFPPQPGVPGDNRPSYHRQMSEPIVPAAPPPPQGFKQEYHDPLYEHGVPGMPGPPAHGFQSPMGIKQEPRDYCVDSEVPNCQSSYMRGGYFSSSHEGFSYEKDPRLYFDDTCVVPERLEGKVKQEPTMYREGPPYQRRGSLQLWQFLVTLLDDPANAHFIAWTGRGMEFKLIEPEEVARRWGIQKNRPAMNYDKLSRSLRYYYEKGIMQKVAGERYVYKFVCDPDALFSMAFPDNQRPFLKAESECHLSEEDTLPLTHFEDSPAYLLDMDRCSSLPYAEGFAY
The target of the next experiment is HSF1 (Homo sapiens, UniProt Q00613 1-529). Conditions: protein: recombinant; tags: N-terminal GST; chain copies: 3; dsDNA, one strand shown. The gist of the method:
as §1

The target in the next experiment is ELF4 (Homo sapiens, UniProt Q99607 1-663). Conditions: protein: recombinant; tags: N-terminal GST; dsDNA, one strand shown. The gist of the method:
as §1

Another experiment has as its target T7, ELK4 (Homo sapiens, UniProt P28324-2 1-405).
T7 sequence: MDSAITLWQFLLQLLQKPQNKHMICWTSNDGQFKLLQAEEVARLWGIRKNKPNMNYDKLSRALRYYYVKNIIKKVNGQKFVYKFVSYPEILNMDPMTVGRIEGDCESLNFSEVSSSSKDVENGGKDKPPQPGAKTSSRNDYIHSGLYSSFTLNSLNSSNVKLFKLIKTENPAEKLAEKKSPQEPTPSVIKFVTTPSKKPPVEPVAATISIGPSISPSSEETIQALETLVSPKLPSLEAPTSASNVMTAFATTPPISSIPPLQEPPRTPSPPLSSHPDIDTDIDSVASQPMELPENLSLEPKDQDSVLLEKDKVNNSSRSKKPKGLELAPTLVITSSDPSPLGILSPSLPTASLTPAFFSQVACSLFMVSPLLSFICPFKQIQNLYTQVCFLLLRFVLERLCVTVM
To be noted: protein: recombinant; tags: N-terminal GST; dsDNA, one strand shown. The method, boiled down:
as §1

Another experiment deals with T8, ETV2 (Homo sapiens, UniProt O00321 1-342).
T8 sequence: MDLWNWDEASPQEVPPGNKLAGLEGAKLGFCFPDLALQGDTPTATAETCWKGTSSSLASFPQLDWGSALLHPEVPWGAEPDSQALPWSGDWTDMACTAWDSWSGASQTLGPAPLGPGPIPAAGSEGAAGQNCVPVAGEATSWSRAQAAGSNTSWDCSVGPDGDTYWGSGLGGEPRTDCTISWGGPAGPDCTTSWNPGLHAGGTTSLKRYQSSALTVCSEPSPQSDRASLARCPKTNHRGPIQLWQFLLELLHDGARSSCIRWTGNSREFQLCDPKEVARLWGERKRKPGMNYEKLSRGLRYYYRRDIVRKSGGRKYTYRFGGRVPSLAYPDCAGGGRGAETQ
Conditions: protein: recombinant; tags: N-terminal GST; dsDNA, one strand shown. The method, boiled down:
as §1

The next experiment deals with T9, ELF3 (Homo sapiens, UniProt P78545 1-371).
T9 sequence: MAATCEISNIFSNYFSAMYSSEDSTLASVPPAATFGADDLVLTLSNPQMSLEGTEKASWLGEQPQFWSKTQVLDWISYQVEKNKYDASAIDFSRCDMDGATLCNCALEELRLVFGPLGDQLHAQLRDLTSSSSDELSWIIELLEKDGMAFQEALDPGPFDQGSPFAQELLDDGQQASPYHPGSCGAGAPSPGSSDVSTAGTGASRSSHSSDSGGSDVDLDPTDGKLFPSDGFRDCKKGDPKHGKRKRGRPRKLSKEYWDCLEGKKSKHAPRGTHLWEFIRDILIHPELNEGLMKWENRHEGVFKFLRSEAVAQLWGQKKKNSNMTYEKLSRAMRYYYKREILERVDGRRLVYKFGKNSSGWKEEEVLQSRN
To be noted: protein: recombinant; tags: N-terminal GST; dsDNA, one strand shown. The method, boiled down: as §1

A further experiment concerns the target CRX (Homo sapiens, UniProt O43186 1-299). Conditions: protein: recombinant; tags: N-terminal GST; dsDNA, one strand shown. The method, boiled down: as §1
A further experiment has as its target ETV1 (Homo sapiens, UniProt P50549 1-477). Conditions: protein: recombinant; tags: N-terminal GST; dsDNA, one strand shown. The gist of the method:
as §1

Chain of HSF1 (Q00613 whole entry): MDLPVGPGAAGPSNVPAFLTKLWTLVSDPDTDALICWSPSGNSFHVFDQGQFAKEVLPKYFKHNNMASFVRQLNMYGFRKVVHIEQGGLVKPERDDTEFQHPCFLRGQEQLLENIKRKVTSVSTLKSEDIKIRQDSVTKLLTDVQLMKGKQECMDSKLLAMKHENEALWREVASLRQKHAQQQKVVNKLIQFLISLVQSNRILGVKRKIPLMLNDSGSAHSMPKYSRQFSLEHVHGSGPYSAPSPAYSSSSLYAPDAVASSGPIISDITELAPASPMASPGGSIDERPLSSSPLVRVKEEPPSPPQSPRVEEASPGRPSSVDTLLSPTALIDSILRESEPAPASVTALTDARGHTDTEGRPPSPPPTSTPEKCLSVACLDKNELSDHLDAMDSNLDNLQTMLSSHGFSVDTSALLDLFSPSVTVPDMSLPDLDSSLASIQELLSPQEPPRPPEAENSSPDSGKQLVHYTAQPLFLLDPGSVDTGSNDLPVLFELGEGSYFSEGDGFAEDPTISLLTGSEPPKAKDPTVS
Chain of CRX (O43186 whole entry): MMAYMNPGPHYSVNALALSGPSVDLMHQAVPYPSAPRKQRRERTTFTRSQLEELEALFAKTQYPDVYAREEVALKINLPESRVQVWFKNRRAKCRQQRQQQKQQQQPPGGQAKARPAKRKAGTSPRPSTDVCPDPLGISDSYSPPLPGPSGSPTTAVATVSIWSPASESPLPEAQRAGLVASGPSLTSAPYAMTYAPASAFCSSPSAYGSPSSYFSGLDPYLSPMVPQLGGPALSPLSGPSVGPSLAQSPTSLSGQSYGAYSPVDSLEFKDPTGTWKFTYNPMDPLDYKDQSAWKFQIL
Chain of ETV1 (P50549 whole entry): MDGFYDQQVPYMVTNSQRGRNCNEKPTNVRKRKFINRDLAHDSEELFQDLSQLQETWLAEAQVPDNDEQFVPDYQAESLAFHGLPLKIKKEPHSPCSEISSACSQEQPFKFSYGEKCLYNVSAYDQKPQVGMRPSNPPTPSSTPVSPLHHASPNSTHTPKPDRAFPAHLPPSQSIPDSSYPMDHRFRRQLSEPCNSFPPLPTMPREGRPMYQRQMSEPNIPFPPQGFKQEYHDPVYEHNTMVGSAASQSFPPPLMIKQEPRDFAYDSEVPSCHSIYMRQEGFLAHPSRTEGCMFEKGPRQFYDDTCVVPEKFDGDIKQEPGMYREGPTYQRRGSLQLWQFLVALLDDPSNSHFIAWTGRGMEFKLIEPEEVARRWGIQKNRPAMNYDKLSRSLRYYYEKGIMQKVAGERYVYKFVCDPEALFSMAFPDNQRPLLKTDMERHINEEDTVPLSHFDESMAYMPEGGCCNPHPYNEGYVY
Chain of SPIB (Q01892 whole entry): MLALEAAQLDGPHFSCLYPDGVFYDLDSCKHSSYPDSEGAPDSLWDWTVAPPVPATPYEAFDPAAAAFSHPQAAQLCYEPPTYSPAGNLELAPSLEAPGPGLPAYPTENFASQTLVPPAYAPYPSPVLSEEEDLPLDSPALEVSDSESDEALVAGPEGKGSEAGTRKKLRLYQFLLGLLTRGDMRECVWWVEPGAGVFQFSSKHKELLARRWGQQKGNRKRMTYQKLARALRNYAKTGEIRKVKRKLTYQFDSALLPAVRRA
Chain of ELF4 (Q99607 whole entry): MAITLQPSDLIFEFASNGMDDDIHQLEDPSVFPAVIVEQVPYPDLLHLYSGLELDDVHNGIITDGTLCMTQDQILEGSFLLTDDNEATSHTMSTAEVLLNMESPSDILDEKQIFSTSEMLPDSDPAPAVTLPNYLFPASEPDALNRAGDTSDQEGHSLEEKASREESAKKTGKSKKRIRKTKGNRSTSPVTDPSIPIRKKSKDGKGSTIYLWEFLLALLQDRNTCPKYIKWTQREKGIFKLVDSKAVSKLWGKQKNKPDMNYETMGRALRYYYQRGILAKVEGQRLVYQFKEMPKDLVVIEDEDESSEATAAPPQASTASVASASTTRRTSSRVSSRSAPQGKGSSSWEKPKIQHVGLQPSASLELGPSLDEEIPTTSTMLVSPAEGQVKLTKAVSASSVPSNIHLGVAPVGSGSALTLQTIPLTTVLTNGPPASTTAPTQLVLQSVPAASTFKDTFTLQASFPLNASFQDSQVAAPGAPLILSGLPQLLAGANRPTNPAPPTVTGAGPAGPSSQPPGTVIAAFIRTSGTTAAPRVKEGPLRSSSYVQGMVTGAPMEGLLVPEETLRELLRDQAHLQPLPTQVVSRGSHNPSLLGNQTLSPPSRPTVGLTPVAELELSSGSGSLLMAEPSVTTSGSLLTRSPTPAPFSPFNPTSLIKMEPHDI

On to AAAGCT, for which the binding signal with FLI1 is 1.06 fold enrichment (6-mer frequency, TF over GST control); in the experiment with ELK1, 1.09 fold enrichment (6-mer frequency, TF over GST control); in the experiment with GABPA it was 1.08 fold enrichment (6-mer frequency, TF over GST control); with ERG it was 1.08 fold enrichment (6-mer frequency, TF over GST control); with ELF1 it was 1.09 fold enrichment (6-mer frequency, TF over GST control); with SPI1, 1.01 fold enrichment (6-mer frequency, TF over GST control). Moreover, the binding signal with SPIB was 1.06 fold enrichment (6-mer frequency, TF over GST control); with ELK3, 1.01 fold enrichment (6-mer frequency, TF over GST control); with FEV, 1.1 fold enrichment (6-mer frequency, TF over GST control); with ETV5, 1.08 fold enrichment (6-mer frequency, TF over GST control); with HSF1, 1.32 fold enrichment (6-mer frequency, TF over GST control); in the experiment with ELF4, 1.06 fold enrichment (6-mer frequency, TF over GST control). For the same sequence, the binding signal was 1.13 fold enrichment (6-mer frequency, TF over GST control) with ELK4; 1.01 fold enrichment (6-mer frequency, TF over GST control) with ETV2; 1.2 fold enrichment (6-mer frequency, TF over GST control) in the experiment with ELF3; 1.64 fold enrichment (6-mer frequency, TF over GST control) with CRX; 1.06 fold enrichment (6-mer frequency, TF over GST control) with ETV1.
